Measured values taken from PubChem BioAssay (NCATS).
Values without a mark were called inactive. No rule for the calls is given here.

system: HIV-1 nucleocapsid protein NCp7 (binding to TG oligonucleotide); experiment: HIV Nucleocapsid (AID 346); details: HIV-1 NC / fluorescein-TGTGTGTG probe, fluorescence polarization;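 also: potency is for inhibitors that block NC binding and lower polarization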
Outline: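 Fluorescence polarization binding of 100 nM HIV-1 NC to 10 nM fluorescein-labelled TG4xF oligonucleotide. Buffer was Hepes pH 7.5 with 250mM NaCl, 1uM ZnCl2, TCEP and 2-mercaptoethanol. Compounds were incubated 1 hr at room temperature before the read.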
Potency is read from the fitted curve at half-maximal effect.

SMILES | Potency [µM]
COc1ccc(-c2nc3cnc(N4CCN(C)CC4)nc3n(C3CC3)c2=O)cc1 | > 20
O=C(c1cccc(F)c1)N1CCC2(CC1)CN(c1ccccc1)C2 | > 20
COc1cccc(-c2nccc(NCc3cccc(C)c3)n2)c1 | > 20
Cc1ccccc1-c1cc(N2CCN(C)CC2)ncn1 | > 20
N#Cc1cccc(-c2nc(NCc3ccccc3)c3ccccc3n2)c1 | > 20
COc1ccc(CNc2nc(-c3ccoc3)nc3ccccc23)c(OC)c1 | > 20
O=c1c(-c2ccc(Cl)cc2)nc2cnc(Oc3ccccc3)nc2n1C1CC1 | > 20
COc1ccc2[nH]cc(CCNc3ncncc3-c3ccccc3C(F)(F)F)c2c1 | > 20
c1ccc(Nc2ncnc3ccc(-c4ccoc4)cc23)cc1 | > 20
O=C(Nc1ccccc1)N1CCCC2(CCN(C(=O)c3cc(C(F)(F)F)cc(C(F)(F)F)c3)CC2)C1 | > 20
COc1ccc(C(=O)N2CCC[C@@]3(CCN(CC(C)C)C3)C2)cc1 | > 20
COc1ccc2[nH]cc(CCNc3ncncc3-c3ccc4c(c3)OCO4)c2c1 | > 20
COc1ccc(CNc2cc(-c3ccccc3CN(C)C)ncn2)c(OC)c1 | > 20
CN(C)C(=O)c1ccc(-c2cncnc2NCc2ccccc2)cc1 | > 20
CC(=O)N1CCC2(CC1)CN(Cc1ccc(C#N)cc1)C2 | > 20
CN1CCN(c2nc(-c3ccoc3)nc3ccccc23)CC1 | > 20
Cc1cnc(CNc2ncnc3ccc(-c4c(C)noc4C)cc23)cn1 | > 20
CN1CCN(c2ncnc3ccc(-c4ccccc4Cl)cc23)CC1 | > 20
COc1ccc(NC(=O)N2CC[C@@]3(CCCN(C(=O)c4cccc(F)c4)C3)C2)cc1 | > 20
CN(C)C(=O)c1ccc(-c2nccc(NCc3ccccc3)n2)cc1 | > 20

SMILES | Potency [µM]
CN(Cc1ccco1)c1nc(-c2ccoc2)nc2ccccc12 | > 20
CN1CCN(c2ncc3nc(-c4cn(C)c5ccccc45)c(=O)n(C)c3n2)CC1 | > 20
O=C(c1csnn1)N1CCC[C@@]2(CCN(c3cccc(-c4ccccc4)c3)C2)C1 | > 20
Cc1nc2cnc(N3CCOCC3)nc2n(C[C@H]2CCCO2)c1=O | > 20
CS(=O)(=O)N1CCC2(CC1)CN(C(=O)Nc1cccc(F)c1)C2 | > 20
COc1cccc(-c2ccc3ncnc(N4CCNCC4)c3c2)c1 | > 20
COc1ccc(Oc2ncc3nc(-c4cn(C)c5ccccc45)c(=O)n(CCC#N)c3n2)cc1 | > 20
COCCn1c(=O)c(-c2cccc(C#N)c2)nc2cnc(N(C)C)nc21 | > 4
CN(C)C(=O)c1ccc(-c2ccc3ncnc(NCCN4CCOCC4)c3c2)cc1 | > 20
COCC(=O)N1CCC2(CC1)CN(C(=O)Nc1ccccc1)C2 | > 20
Cc1cccc(CNc2ncncc2-c2ccccc2CN(C)C)c1 | > 20
c1ccc(CNc2cc(-c3cccnc3)ncn2)cc1 | > 20
O=C(c1ccncc1)N1CCC[C@@]2(CCN(Cc3cc(C(F)(F)F)cc(C(F)(F)F)c3)C2)C1 | > 20
O=C(c1ccco1)N1CCC[C@@]2(CCN(c3ccccc3)C2)C1 | > 20
CN(C)c1ncc2nc(-c3cc(F)cc(F)c3)c(=O)n(C)c2n1 | > 20
COc1ccccc1CN1CC2(CCN(C(=O)c3cccc(F)c3)CC2)C1 | > 20
CC(=O)N1CCC2(CC1)CCN(C(=O)Nc1cccc(C#N)c1)CC2 | > 20
COc1ccc(-c2nc3cnc(N4CCNCC4)nc3n(CCC#N)c2=O)cc1 | > 20
Cn1c(=O)c(-c2ccc(Cl)cc2)nc2cnc(Oc3cccc(Cl)c3)nc21 | > 20
Cn1c(=O)c(-c2cccc(F)c2)nc2cncnc21 | > 20
